Measurements published in PubChem BioAssay.
Calls of active or inactive are those of the source. Unless noted, how the calls were made is not given here.

Tests used:
[1] = A549 cell viability effects, profiling panel, calcein-AM fluorescence, 48 h, basal (AID 1162); conditions: higher = more signal; further: test concentration not given here
[2] = adipocyte viability effects, profiling panel, cell-based, 3T3-L1 adipocytes, calcein-AM fluorescence, 48 h, basal (AID 1163); conditions: 3T3-L1 adipocytes viability, higher = more signal; further: test concentration not given here
[3] = HepG2 cell viability effects, profiling panel, calcein-AM fluorescence, 48 h, basal (AID 1164); conditions: higher = more signal; further: test concentration not given here
[4] = MM1S cell viability effects, profiling panel, calcein-AM fluorescence, 48 h, basal (AID 1165); conditions: higher = more signal;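 further: viability of MM1S multiple myeloma cells under basal unstimulated conditions; test concentration not given here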
[5] = basal RPMI8226 viability, no added stimulus, profiling panel, cell-based, calcein-AM fluorescence, 48 h, PK04 Diversity Set (AID 1166); conditions: RPMI8226 myeloma viability, higher = more signal;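 further: cells grown under basal conditions without added stimulus; test concentration not given here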
[6] = basal HepG2 mitochondrial membrane potential changes, profiling panel, cell-based, JC-1 fluorescence, 24 h, 100 nL compound (AID 1167); conditions: higher = more signal; further: test concentration not given here
[7] = basal 3T3-L1 adipocyte mitochondrial potential changes, profiling panel, cell-based, JC-1 fluorescence, 3T3-L1 adipocytes, 24 h, 100 nL compound (AID 1168); conditions: JC-1 mitochondrial fluorescence, higher = more signal, called active from +8 up or from −8 down; further: test concentration not given here
[8] = basal RPMI8226 mitochondrial membrane potential changes, profiling panel, cell-based, JC-1 fluorescence, 24 h, 100 nL compound (AID 1169); conditions: RPMI8226 myeloma, JC-1 mitochondrial potential fluorescence, higher = more signal; further: test concentration not given here
[9] = basal MM1S mitochondrial membrane potential changes, profiling panel, cell-based, JC-1 fluorescence, 24 h, 100 nL compound (AID 1170); conditions: higher = more signal; further: test concentration not given here
[10] = A549 lung cancer cell viability effects, profiling panel, resazurin fluorescence, 24 h, PK04 Diversity Set (AID 1171); conditions: higher = more signal, called active from +8 up or from −8 down; further: test concentration not given here
[11] = HepG2 liver cancer cell viability effects, profiling panel, resazurin fluorescence, 24 h, PK04 Diversity Set (AID 1172); conditions: higher = more signal; further: test concentration not given here
[12] = basal S. cerevisiae growth modulation, no modifier, primary screen, OD600, strain BY4716, 24 h, basal condition (AID 1173); conditions: OD600, 24 h, higher = more signal, called active from +8 up or from −8 down
[13] = MM1S myeloma cell viability, profiling panel, resazurin fluorescence, basal, 24 h, PK04 Diversity Set (AID 1174); conditions: higher = more signal, called active from +8 up or from −8 down;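 further: MM1S multiple myeloma cell line; test concentration not given here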
[14] = molecular target: Dihydroorotate dehydrogenase (quinone), mitochondrial (Plasmodium falciparum (isolate 3D7)) (UniProt Q08210); experiment: PfDHODH enzyme inhibitors, primary screen, biochemical, C-terminal His tag, absorbance 600 nm (AID 1175); conditions: DCIP absorbance 600 nm, higher = more signal, called active from +8 up or from −8 down;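 further: recombinant parasite enzyme with a five histidine tag at its C terminus; test concentration not given here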
[15] = P. aeruginosa biofilm formation inhibitors, primary screen, strain PAO1, LB-PBS medium, absorbance 600 nm (AID 1176); further: test concentration not given here; conditions: P. aeruginosa PAO1 growth/biofilm, A600, 12 h; higher = more signal
[16] = S. cerevisiae RM11-1a growth modifiers, primary screen, strain RM11-1a, OD600, basal, 24 h (AID 1177); conditions: OD600, 24 h, higher = more signal, called active from +8 up or from −8 down;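 further: cultures grown under basal conditions with no added stressor; test concentration not given here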
[17] = E. coli acrAB mutant growth effects, primary screen, E. coli filamentation inducers, strain DRC39, OD650, 24 h (AID 1178); conditions: higher = more signal, called active from +8 up or from −8 down;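 further: growth measured as culture turbidity by optical density at 650 nm; test concentration not given here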
[18] = E. coli acrAB mutant growth effects, primary screen, E. coli filamentation inducers, strain DRC39, OD650, 48 h (AID 1179);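 further: screen aims at cell division blockers that make cells filament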; conditions: E. coli DRC39 delta-acrAB growth, higher = more signal, called active from +8 up or from −8 down
[19] = RPMI8226 myeloma cell viability, profiling panel, resazurin fluorescence, basal, 24 h, PK04 Diversity Set (AID 1180); conditions: higher = more signal;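 further: RPMI8826 multiple myeloma cell line at 5000 cells per well; test concentration not given here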
[20] = molecular target: E3 ubiquitin-protein ligase XIAP (Homo sapiens) (UniProt P98170); experiment: XIAP binders, primary screen, biophysical, small-molecule microarray, fluorescence 635 nm (AID 1181); conditions: small-molecule microarray binding, higher = more signal;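 further: score merges 667 nm emission and signal to noise over triplicate slides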
Sequence of E3 ubiquitin-protein ligase XIAP (Homo sapiens) (P98170 whole entry, looked up): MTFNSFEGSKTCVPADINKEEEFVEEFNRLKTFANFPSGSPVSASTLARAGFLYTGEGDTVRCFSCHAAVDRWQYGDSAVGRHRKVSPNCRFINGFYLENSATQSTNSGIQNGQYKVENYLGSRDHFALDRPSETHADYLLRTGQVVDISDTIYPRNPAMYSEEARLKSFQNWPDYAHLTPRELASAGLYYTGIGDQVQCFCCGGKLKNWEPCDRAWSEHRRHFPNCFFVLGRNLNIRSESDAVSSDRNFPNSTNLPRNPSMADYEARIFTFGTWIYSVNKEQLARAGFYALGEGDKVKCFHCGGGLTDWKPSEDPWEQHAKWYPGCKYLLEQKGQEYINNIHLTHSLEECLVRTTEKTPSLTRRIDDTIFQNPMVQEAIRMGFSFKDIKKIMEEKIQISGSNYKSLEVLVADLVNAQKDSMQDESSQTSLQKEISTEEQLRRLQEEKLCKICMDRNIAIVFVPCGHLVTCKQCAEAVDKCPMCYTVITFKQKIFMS

Sequence of Dihydroorotate dehydrogenase (quinone), mitochondrial (Plasmodium falciparum (isolate 3D7)) (Q08210 whole entry, looked up): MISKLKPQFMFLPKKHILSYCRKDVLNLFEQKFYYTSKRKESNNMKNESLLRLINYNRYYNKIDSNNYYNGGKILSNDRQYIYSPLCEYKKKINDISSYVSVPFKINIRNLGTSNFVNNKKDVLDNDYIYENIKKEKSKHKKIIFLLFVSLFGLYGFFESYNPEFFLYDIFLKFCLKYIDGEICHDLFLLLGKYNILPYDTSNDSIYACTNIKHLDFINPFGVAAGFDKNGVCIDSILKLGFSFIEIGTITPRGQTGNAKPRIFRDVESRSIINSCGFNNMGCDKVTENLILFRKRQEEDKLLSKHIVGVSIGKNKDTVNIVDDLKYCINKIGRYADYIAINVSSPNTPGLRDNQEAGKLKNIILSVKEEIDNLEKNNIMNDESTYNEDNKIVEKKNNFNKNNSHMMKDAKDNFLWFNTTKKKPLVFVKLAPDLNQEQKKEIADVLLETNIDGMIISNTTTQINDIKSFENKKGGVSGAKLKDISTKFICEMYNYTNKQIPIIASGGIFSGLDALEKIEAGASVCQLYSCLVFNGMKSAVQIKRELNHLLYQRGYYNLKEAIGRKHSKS

SMILES	z-score [1]	z-score [2]	z-score [3]	z-score [4]	z-score [5]	z-score [6]	z-score [7]	z-score [8]	z-score [9]	z-score [10]	z-score [11]	z-score [12]	z-score [13]	composite z-score [14]	z-score [15]	z-score [16]	z-score [17]	z-score [18]	z-score [19]	composite z-score [20]
CON=C(C)CCC(=O)OC[C@H]1O[C@H](c2ccccc2)C=C[C@@H]1Oc1ccc(OC)cc1	-0.208	-0.119	-0.646	-1.32	-0.0394	-1.05	0.0208 (inactive)	0.00696	-0.0885	0.525 (inactive)	0.0444	0.831 (inactive)	0.289 (inactive)	-0.0389 (inactive)	0.0981 (inactive)	1.44 (inactive)	0.732 (inactive)	-1.76 (inactive)	0.268	0.0619
COC(=O)CC=C[C@@H](C)[C@@H](C=NO[C@@H](C)c1cc(-c2c(C)cc(C)cc2C)no1)NS(=O)(=O)c1ccc(C)cc1	-0.985	0.885	-0.145	0.236	-1.75	-0.189	-1.08 (inactive)	0.634	-0.147	0.298 (inactive)	0.245	-0.358 (inactive)	-0.019 (inactive)	-2.27 (inactive)	-0.998 (inactive)	-0.2 (inactive)	-1.1 (inactive)	-1.55 (inactive)	-0.33	-0.169
COc1cccc([C@H]2Oc3ccc(OC)cc3C(=NO[C@@H]3O[C@H](COC(C)=O)[C@@H](OC(C)=O)[C@H](OC(C)=O)[C@H]3OC(C)=O)[C@@H]2O)c1	0.679	-0.375	-0.104	-0.525	-0.476	-0.515	-3.37 (inactive)	-0.0523	0.0745	-0.416 (inactive)	-0.34	0.387 (inactive)	-0.726 (inactive)	-0.582 (inactive)	0.347 (inactive)	-1.02 (inactive)	0.416 (inactive)	-0.716 (inactive)	-0.158	0.02
COc1ccc(COC(=O)NN=C2C[C@@H](O)[C@@H](O)[C@@H]3[C@@H]4C(=O)N(Cc5ccccc5)C(=O)[C@@H]4CC[C@H]23)cc1	0.203	0.649	-0.462	0.451	-1.27	0.646	-0.585 (inactive)	0.365	-0.592	1.03 (inactive)	1.35	0.3 (inactive)	1.28 (inactive)	-0.307 (inactive)	0.07 (inactive)	-0.629 (inactive)	0.426 (inactive)	-0.463 (inactive)	0.635	0.152
COc1ccc(O[C@H]2C=C[C@@H](c3ccccc3)O[C@@H]2CON=C(C)C)cc1	0.124	-0.556	-0.462	-1.53	-0.372	-1.18	0.148 (inactive)	0.472	-0.867	0.0001 (inactive)	0.163	-0.964 (inactive)	-0.253 (inactive)	0.271 (inactive)	0.936 (inactive)	0.267 (inactive)	0.366 (inactive)	-1.8 (inactive)	0.224	0.511
CCN1C(=O)[C@H]2[C@H]3[C@H](O)[C@H](O)CC(=NNC(=O)OCc4ccc(OC)cc4)[C@@H]3CC[C@H]2C1=O	-0.241	-0.0397	-0.112	0.0505	-0.788	-0.586	-0.66 (inactive)	-0.232	-0.0402	0.247 (inactive)	-0.295	0.303 (inactive)	-0.938 (inactive)	-0.367 (inactive)	-0.708 (inactive)	-1.33 (inactive)	-0.154 (inactive)	-0.0457 (inactive)	-0.381	-0.0416
O=C1C=C[C@@H](O)[C@@H]2[C@@H]3C(=O)N(c4ccc(F)cc4F)C(=O)[C@@H]3CC[C@@H]12	0.0767	0.244	1.04	0.157	-1.1	0.991	0.46 (inactive)	-0.322	0.921	-1.47 (inactive)	-0.862	-1.76 (inactive)	-0.138 (inactive)	-1.11 (inactive)	0.565 (inactive)	-2.01 (inactive)	-0.664 (inactive)	-0.52 (inactive)	-0.956	-0.102
COc1ccc(COC(=O)NN=C2C[C@@H](O)[C@@H](O)[C@@H]3[C@@H]4C(=O)N(c5cccc(Oc6ccccc6)c5)C(=O)[C@@H]4CC[C@@H]23)cc1	0.226	-0.518	-0.826	0.754	0.196	-0.767	-0.0215 (inactive)	0.587	-0.442	0.166 (inactive)	0.702	0.968 (inactive)	0.106 (inactive)	0.861 (inactive)	-0.282 (inactive)	1.65 (inactive)	-0.401 (inactive)	-0.587 (inactive)	0.45	-0.22
C#CCCCON=C1C[C@@H](O)[C@@H](O)[C@@H]2[C@@H]3C(=O)N(C(C)(C)C)C(=O)[C@@H]3CC[C@H]12	0.053	-0.304	0.673	0.505	-0.413	-0.161	-0.505 (inactive)	0.386	-0.708	-0.496 (inactive)	-0.375	0.522 (inactive)	-0.0486 (inactive)	-0.396 (inactive)	-0.143 (inactive)	-0.311 (inactive)	0.329 (inactive)	0.221 (inactive)	-0.0553	-0.0849
CC(C)(C)N1C(=O)[C@H]2[C@H]3[C@H](O)[C@H](O)CC(=O)[C@H]3CC[C@H]2C1=O	-0.568	0.372	0.258	-1	-0.27	0.192	-0.445 (inactive)	0.651	-0.512	-0.644 (inactive)	-0.915	-0.573 (inactive)	0.319 (inactive)	0.236 (inactive)	-0.908 (inactive)	0.143 (inactive)	-0.403 (inactive)	-0.738 (inactive)	-0.383	-0.0378
C=CC[C@@H]1C=C[C@H](ON=C(C)CCN2CCc3nc(-c4ccccc4)c(-c4ccccc4)cc3C2)[C@@H](CO)O1	2.2	0.114	2.31	-2.36	-0.141	3.86	-1.91 (inactive)	0.518	-1.17	0.548 (inactive)	-0.244	-1.96 (inactive)	-2.02 (inactive)	-0.126 (inactive)	0.0767 (inactive)	0.124 (inactive)	0.921 (inactive)	0.392 (inactive)	0.365	-0.12
O=C1[C@H]2[C@H]3[C@H](O)[C@H](O)CC(=NO[C@@H]4O[C@H](CO)[C@@H](O)[C@H](O)[C@H]4O)[C@H]3CC[C@H]2C(=O)N1c1cccc(Oc2ccccc2)c1	-0.0287	-0.171	-0.733	0.411	-0.782	0.629	-0.235 (inactive)	0.142	-0.827	1.08 (inactive)	0.648	0.439 (inactive)	-0.0137 (inactive)	0.0087 (inactive)	-0.708 (inactive)	-0.929 (inactive)	-0.0313 (inactive)	-0.49 (inactive)	0.394	-0.0773
CC(C)=CCCC(C)=CCON=C1C[C@@H](O)[C@@H](O)[C@@H]2[C@@H]3C(=O)N(c4cccc(Oc5ccccc5)c4)C(=O)[C@@H]3CC[C@@H]12	-1.19	0.18	-0.795	-2.22	-3.96	-1.26	0.641 (inactive)	-0.805	0.251	0.919 (inactive)	0.171	-1.86 (inactive)	0.815 (inactive)	-2.48 (inactive)	0.0001 (inactive)	-0.556 (inactive)	0.615 (inactive)	-0.923 (inactive)	-0.198	0.0368
COC(=O)[C@H](C)NC(=O)CCC1CC(OC(=O)NCCc2ccc(F)cc2)CC2(CCCC(COC(=O)NCCC(C)C)O2)O1 (stereo not given in full)	1.22	0.464	-0.814	-3.65	-0.883	-0.591	0.521 (inactive)	0.198	-1.51	0.693 (inactive)	-0.666	-1.27 (inactive)	0.711 (inactive)	-2.05 (inactive)	0.675 (inactive)	-1.15 (inactive)	0.29 (inactive)	-0.947 (inactive)	0.967	-0.102
CC(CCN1CCCCc2nc(C)c(C)cc21)=NO[C@@H](C)c1cn([C@H](CO)Cc2ccccc2)nn1	0.455	-0.374	0.0163	0.313	0.307	-1.33	-0.151 (inactive)	0.878	-0.859	-0.32 (inactive)	-0.841	0.102 (inactive)	-1.85 (inactive)	-1.55 (inactive)	-0.631 (inactive)	0.736 (inactive)	0.882 (inactive)	1.46 (inactive)	-0.483	-0.127
COc1ccc(O[C@H]2C=C[C@@H](c3ccccc3)O[C@@H]2COC(=O)CCC(C)=NO[C@@H]2O[C@H](COC(C)=O)[C@@H](OC(C)=O)[C@H](OC(C)=O)[C@H]2OC(C)=O)cc1	-0.502	0.0711	-0.574	-0.794	-0.433	-1.05	-0.882 (inactive)	0.722	-0.375	0.363 (inactive)	0.0729	1.64 (inactive)	-0.169 (inactive)	0.671 (inactive)	-0.585 (inactive)	1.37 (inactive)	0.486 (inactive)	0.167 (inactive)	0.111	0.461
